Values joined by “and” are separate entries in the source; they are usually repeats but may differ in a detail not shown here. Equal entries are not always repeated. The panel holds about 79,000 compounds, 15% with a hit somewhere; the sample as a whole holds those more often. Values without a mark were called inactive. Active and inactive are the calls of the source. No stated cut-off is given here; in the data, active means growth inhibition above about 70%; inactive means the rest.
test: NCI Yeast Anticancer Drug Screen. Data for the rad50 strain (AID 155);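 further: 0% = growth of vehicle-only cultures of the same strain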; settings: S. cerevisiae rad50 strain growth inhibition; at 50.0 µM; hits give high values
Summary of the method: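 Growth of the mutant yeast was measured after compound exposure and referenced to vehicle-treated cultures.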

| SMILES | growth inhibition |
| --- | --- |
| CCCCCCCCCCCOP(=O)(OCC)OCC | 99.5% (active) |
| CN1C[C@H]2[C@@H](C1=O)[C@H](c1ccccc1)ON2C | -16.4% |
| Cc1cc(NC(=O)CCc2ccc(N3C(N)=NC(N)=NC3(C)C)cc2Cl)ccc1S(=O)(=O)F | 72.5% (active) |
| CN1CCc2cc3c(cc2C1)OCO3 | -22.9% and -14.8% |
| O=C1NC(=O)C(CCC(=O)c2ccc3ccccc3c2)C(=O)N1 | -29.1% |
| CN(C)C(=O)Oc1c(Cl)cccc1Cl | 28.4% |
| COC1=CC(=O)OC(CCc2ccccc2)C1 (stereo not given) | -2.7% |
| CC([NH-])C(=O)O.CC([NH-])C(=O)O.[Cu+2] (stereo not given) | -0.95% |
| CC(O)C[N+](=O)[O-] (stereo not given) | 5.35% |
| Cc1ccc(SP(=S)(Sc2ccc(C)cc2)Sc2ccc(C)cc2)cc1 | 11.7% |
| O=[As](O)(O)c1cc(F)ccc1F | -5.75% |
| Nc1cc(C(=O)O)ccc1O.[Cl][Sn][Cl] | 2.2% |
| O=C(/C=C/c1ccccc1)Nc1ccc(Cl)cc1C(=O)c1ccccc1 | -2.6% |
| Oc1cc(Cl)c(O)c(Cl)c1 | 2.9% |
| CC(CCF)C(N)C(=O)O (stereo not given) | 1.8% and -0.7% |
| COc1ccc([N+](=O)[O-])cc1N=Cc1ccc(N(CCCl)CCCl)cc1C | 43% |
| O=[N+]([O-])c1ncccc1NCCN1CCCC1 | -2.2% |
| C[N+](C)(C)CC1CCCCC1=O (stereo not given) | 24.1% |
| C[N+]1(CCCl)CCc2cc([N+](=O)[O-])ccc2C1 (stereo not given) | -25.1% |
| CC[As](=O)(O)c1ccc(I)cc1 | 3.6% |

| SMILES | growth inhibition |
| --- | --- |
| Cc1cc(Cl)ccc1NC(=O)/C(CC(=O)CC(c1ccccc1)c1c(O)c2ccccc2oc1=O)=N\O (stereo not given) | -14.9% |
| CP(C)C.[Ag][I] | -26.4% |
| COC1CC(OC2C(C)OC(OC3C(C)OC(OC4C(C)OC(O[C@H]5CC[C@@]6(C)C(=CC[C@]7(O)[C@@H]6C[C@@H](OC(C)=O)[C@@]6(C)[C@]7(O)CC[C@@]6(O)C(C)=O)C5)CC4OC)CC3OC)CC2OC)OC(C)C1O (stereo not given in full) | -7.85% |
| O=S(=O)(c1ccccc1)N1C2CCCC21 (stereo not given) | 14.1% |
| CCNCCC1(CC)C(=O)NC(=O)NC1=O | -22.2% |
| Cc1cccc(C(=O)[O][Pb]([CH3])([CH3])[CH3])c1 | 16.1% |
| CC(=O)C(C(C)=O)C(=O)c1ccc([N+](=O)[O-])cc1.[Cr] | -23.5% |
| [N-]=[N+]=NC1C2CC3CC(C2)CC1C3 (stereo not given) | -15.7% |
| C[N+]1(C)CCN(c2ccccc2)CC1 | 18.9% |
| OC(COc1cccc2ccccc12)CN(CCCl)CCCl (stereo not given) | 6.85% |
| CCOC(=O)C(C(=O)OCC)c1ccccc1 | 7.05% and 25.4% |
| CCCC[As](CCCC)SC1OC(COC(C)=O)C(OC(C)=O)C(OC(C)=O)C1OC(C)=O (stereo not given) | 98.6% (active) |
| CCCCOC1OCN(C2CCCCC2)CC1(C)C (stereo not given) | 13.5% |
| c1ccc2c(c1)sc1sc3c([n+]12)CCCC3 | 6.25% |
| COC1OC2COc3ccccc3OC2C(N=C(N)N[N+](=O)[O-])C1OS (stereo not given) | -0.8% |
| CC(C)OP(=O)(OC(C)C)C(C(F)(F)F)C(F)(F)F | -3.65% |
| NCCCP(c1ccccc1)c1ccccc1 | 0.3% |
| CC(NC1=NCCO1)c1cccs1 (stereo not given) | 12.2% |
| CC1CN(C2CCCCC2)CO1 (stereo not given) | -0.6% |
| CCOP(=O)(OCC)Oc1ccc([N+](=O)[O-])c(CC)c1 | -2.55% |

test: NCI Yeast Anticancer Drug Screen. Data for the mec2-1 strain (AID 157); settings: S. cerevisiae mec2-1 strain, at 50.0 µM, hits give high values
Summary of the method: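 Cells of the genetically defined mec2-1 yeast strain are incubated with test compound. Inhibition of growth is calculated against vehicle-treated controls.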

| SMILES | growth inhibition |
| --- | --- |
| CCCCCCCCCCCOP(=O)(OCC)OCC | 99.8% (active) |
| CN1C[C@H]2[C@@H](C1=O)[C@H](c1ccccc1)ON2C | -55.2% |
| Cc1cc(NC(=O)CCc2ccc(N3C(N)=NC(N)=NC3(C)C)cc2Cl)ccc1S(=O)(=O)F | 94.1% (active) |
| CN1CCc2cc3c(cc2C1)OCO3 | 2.5% and -16.9% |
| O=C1NC(=O)C(CCC(=O)c2ccc3ccccc3c2)C(=O)N1 | -22.8% |
| CN(C)C(=O)Oc1c(Cl)cccc1Cl | 24.4% |
| COC1=CC(=O)OC(CCc2ccccc2)C1 (stereo not given) | -5.9% |
| CC([NH-])C(=O)O.CC([NH-])C(=O)O.[Cu+2] (stereo not given) | 11.3% |
| CC(O)C[N+](=O)[O-] (stereo not given) | 8.65% |
| Cc1ccc(SP(=S)(Sc2ccc(C)cc2)Sc2ccc(C)cc2)cc1 | -65.8% |
| O=[As](O)(O)c1cc(F)ccc1F | -4.3% |
| Nc1cc(C(=O)O)ccc1O.[Cl][Sn][Cl] | -4.15% |
| O=C(/C=C/c1ccccc1)Nc1ccc(Cl)cc1C(=O)c1ccccc1 | 14.8% |
| Oc1cc(Cl)c(O)c(Cl)c1 | -2.05% |
| CC(CCF)C(N)C(=O)O (stereo not given) | 28.9% and 5.4% |
| COc1ccc([N+](=O)[O-])cc1N=Cc1ccc(N(CCCl)CCCl)cc1C | 13.3% |
| O=[N+]([O-])c1ncccc1NCCN1CCCC1 | -0.5% |
| C[N+](C)(C)CC1CCCCC1=O (stereo not given) | 11.6% |
| C[N+]1(CCCl)CCc2cc([N+](=O)[O-])ccc2C1 (stereo not given) | -84.7% |
| CC[As](=O)(O)c1ccc(I)cc1 | -8.4% |

| SMILES | growth inhibition |
| --- | --- |
| Cc1cc(Cl)ccc1NC(=O)/C(CC(=O)CC(c1ccccc1)c1c(O)c2ccccc2oc1=O)=N\O (stereo not given) | -8.4% |
| CP(C)C.[Ag][I] | -7.85% |
| COC1CC(OC2C(C)OC(OC3C(C)OC(OC4C(C)OC(O[C@H]5CC[C@@]6(C)C(=CC[C@]7(O)[C@@H]6C[C@@H](OC(C)=O)[C@@]6(C)[C@]7(O)CC[C@@]6(O)C(C)=O)C5)CC4OC)CC3OC)CC2OC)OC(C)C1O (stereo not given in full) | -7.45% |
| O=S(=O)(c1ccccc1)N1C2CCCC21 (stereo not given) | 2.55% |
| CCNCCC1(CC)C(=O)NC(=O)NC1=O | -16.8% |
| Cc1cccc(C(=O)[O][Pb]([CH3])([CH3])[CH3])c1 | -53.7% |
| CC(=O)C(C(C)=O)C(=O)c1ccc([N+](=O)[O-])cc1.[Cr] | 9.5% |
| [N-]=[N+]=NC1C2CC3CC(C2)CC1C3 (stereo not given) | 8.3% |
| C[N+]1(C)CCN(c2ccccc2)CC1 | -29.6% |
| OC(COc1cccc2ccccc12)CN(CCCl)CCCl (stereo not given) | -12.5% |
| CCOC(=O)C(C(=O)OCC)c1ccccc1 | -11% and 12.9% |
| CCCC[As](CCCC)SC1OC(COC(C)=O)C(OC(C)=O)C(OC(C)=O)C1OC(C)=O (stereo not given) | 98.7% (active) |
| CCCCOC1OCN(C2CCCCC2)CC1(C)C (stereo not given) | 28.1% |
| c1ccc2c(c1)sc1sc3c([n+]12)CCCC3 | -8.75% |
| COC1OC2COc3ccccc3OC2C(N=C(N)N[N+](=O)[O-])C1OS (stereo not given) | -7.55% |
| CC(C)OP(=O)(OC(C)C)C(C(F)(F)F)C(F)(F)F | 9.65% |
| NCCCP(c1ccccc1)c1ccccc1 | 0.4% |
| CC(NC1=NCCO1)c1cccs1 (stereo not given) | -2.15% |
| CC1CN(C2CCCCC2)CO1 (stereo not given) | -30.8% |
| CCOP(=O)(OCC)Oc1ccc([N+](=O)[O-])c(CC)c1 | -3.55% |

Reference: PubChem BioAssay (NCI)
